# Laboratory results published in paper PMC7862700, “An all-to-all approach to the identification of sequence-specific readers for epigenetic DNA modifications on cytosine”.
# Key:
# Test in all cases: DAPPL (digital affinity profiling via proximity ligation, sequencing); 10 mM Tris-HCl pH 7.5, 50 mM NaCl, 1 mM DTT, 4% glycerol, room temperature, 30 min; GST-TFs on glutathione beads, 16-mer random dsDNA library, 0.1% formaldehyde crosslink after washing; high values mean tight binding
# FEV = target: T1, FEV (Homo sapiens, UniProt Q99581 1-238); conditions: protein: recombinant; tags: N-terminal GST; dsDNA, one strand shown
# T1 sequence: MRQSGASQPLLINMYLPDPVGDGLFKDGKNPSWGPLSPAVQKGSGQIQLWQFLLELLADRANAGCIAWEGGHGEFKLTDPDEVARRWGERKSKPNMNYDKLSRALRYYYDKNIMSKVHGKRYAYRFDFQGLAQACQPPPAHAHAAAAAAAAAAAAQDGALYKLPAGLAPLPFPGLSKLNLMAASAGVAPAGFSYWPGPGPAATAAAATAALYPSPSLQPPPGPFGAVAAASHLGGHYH
# Summary of the method: (§1)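 Binding signal is given per hexamer as its read frequency for a factor divided by its frequency in the tag-only sample. GST-fused human transcription factors were expressed in yeast, captured on glutathione beads, barcoded with DNA and pooled with that sample, then incubated with 200 nmole of a 16-mer random double-stranded DNA library in Tris/NaCl/DTT/glycerol buffer for 30 min at room temperature. The pools were then washed, crosslinked, proximity-ligated, amplified by PCR and sequenced on an Illumina NextSeq500.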
# ETV5 = ETV5 (Homo sapiens, UniProt P41161 1-510); conditions: protein: recombinant; tags: N-terminal GST; dsDNA, one strand shown
# Sequence of ETV5 (P41161 whole entry): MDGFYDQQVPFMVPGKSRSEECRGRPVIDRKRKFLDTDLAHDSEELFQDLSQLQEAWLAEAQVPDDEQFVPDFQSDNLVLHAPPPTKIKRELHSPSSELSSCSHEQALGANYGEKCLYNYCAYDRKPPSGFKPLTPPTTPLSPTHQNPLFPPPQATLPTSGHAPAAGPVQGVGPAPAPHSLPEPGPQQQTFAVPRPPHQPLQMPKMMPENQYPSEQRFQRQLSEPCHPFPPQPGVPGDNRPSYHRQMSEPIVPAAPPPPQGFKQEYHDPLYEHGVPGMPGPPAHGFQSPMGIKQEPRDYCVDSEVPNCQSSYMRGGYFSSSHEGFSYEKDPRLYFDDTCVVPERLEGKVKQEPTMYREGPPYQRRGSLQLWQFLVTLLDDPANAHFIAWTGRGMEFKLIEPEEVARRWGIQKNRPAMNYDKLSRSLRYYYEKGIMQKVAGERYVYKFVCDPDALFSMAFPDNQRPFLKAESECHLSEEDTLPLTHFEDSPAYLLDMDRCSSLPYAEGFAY
# Summary of the method: as §1
# HSF1 = HSF1 (Homo sapiens, UniProt Q00613 1-529); conditions: protein: recombinant; tags: N-terminal GST; chain copies: 3; dsDNA, one strand shown
# Sequence of HSF1 (Q00613 whole entry): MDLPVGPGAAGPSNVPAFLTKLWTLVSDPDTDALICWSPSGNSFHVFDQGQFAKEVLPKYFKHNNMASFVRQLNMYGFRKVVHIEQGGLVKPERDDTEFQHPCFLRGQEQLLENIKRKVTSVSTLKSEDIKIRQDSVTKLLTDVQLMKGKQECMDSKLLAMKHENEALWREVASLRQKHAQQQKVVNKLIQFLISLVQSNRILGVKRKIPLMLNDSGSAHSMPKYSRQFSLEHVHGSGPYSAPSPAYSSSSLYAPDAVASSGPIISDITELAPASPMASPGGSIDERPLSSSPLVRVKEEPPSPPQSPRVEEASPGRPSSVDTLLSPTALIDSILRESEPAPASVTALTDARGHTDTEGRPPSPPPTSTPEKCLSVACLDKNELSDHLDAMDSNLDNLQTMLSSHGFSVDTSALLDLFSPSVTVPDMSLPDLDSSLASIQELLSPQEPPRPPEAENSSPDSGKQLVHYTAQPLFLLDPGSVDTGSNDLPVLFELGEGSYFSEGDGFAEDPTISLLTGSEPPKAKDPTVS
# Summary of the method: as §1
# SPIC = target: T2, SPIC (Homo sapiens, UniProt Q8N5J4 1-248); conditions: protein: recombinant; tags: N-terminal GST; dsDNA, one strand shown
# T2 sequence: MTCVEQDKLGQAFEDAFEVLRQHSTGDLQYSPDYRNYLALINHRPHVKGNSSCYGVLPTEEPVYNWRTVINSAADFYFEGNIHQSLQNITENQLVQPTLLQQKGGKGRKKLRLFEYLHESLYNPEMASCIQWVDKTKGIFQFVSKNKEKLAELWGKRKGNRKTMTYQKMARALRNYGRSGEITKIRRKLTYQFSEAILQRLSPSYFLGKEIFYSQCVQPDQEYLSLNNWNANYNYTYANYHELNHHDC
# Summary of the method: as §1
# ELF4 = ELF4 (Homo sapiens, UniProt Q99607 1-663); conditions: protein: recombinant; tags: N-terminal GST; dsDNA, one strand shown
# Sequence of ELF4 (Q99607 whole entry): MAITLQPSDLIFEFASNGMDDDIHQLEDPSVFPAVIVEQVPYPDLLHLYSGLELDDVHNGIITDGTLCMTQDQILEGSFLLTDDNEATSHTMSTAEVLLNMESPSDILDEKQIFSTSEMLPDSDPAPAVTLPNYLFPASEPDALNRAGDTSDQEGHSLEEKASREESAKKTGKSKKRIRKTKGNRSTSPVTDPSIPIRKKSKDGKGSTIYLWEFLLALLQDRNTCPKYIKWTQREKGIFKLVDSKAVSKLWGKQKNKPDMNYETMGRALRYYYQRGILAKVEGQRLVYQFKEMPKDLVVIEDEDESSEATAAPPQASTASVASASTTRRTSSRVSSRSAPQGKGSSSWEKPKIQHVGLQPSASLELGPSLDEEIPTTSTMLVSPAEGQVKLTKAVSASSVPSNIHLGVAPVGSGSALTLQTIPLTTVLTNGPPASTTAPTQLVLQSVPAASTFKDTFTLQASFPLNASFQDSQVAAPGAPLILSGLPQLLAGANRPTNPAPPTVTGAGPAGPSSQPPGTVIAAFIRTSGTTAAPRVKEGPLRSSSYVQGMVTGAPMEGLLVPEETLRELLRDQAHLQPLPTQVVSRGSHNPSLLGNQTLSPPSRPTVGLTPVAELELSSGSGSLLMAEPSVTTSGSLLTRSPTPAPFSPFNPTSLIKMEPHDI
# Summary of the method: as §1
# ELK4 = target: T3, ELK4 (Homo sapiens, UniProt P28324-2 1-405); conditions: protein: recombinant; tags: N-terminal GST; dsDNA, one strand shown
# T3 sequence: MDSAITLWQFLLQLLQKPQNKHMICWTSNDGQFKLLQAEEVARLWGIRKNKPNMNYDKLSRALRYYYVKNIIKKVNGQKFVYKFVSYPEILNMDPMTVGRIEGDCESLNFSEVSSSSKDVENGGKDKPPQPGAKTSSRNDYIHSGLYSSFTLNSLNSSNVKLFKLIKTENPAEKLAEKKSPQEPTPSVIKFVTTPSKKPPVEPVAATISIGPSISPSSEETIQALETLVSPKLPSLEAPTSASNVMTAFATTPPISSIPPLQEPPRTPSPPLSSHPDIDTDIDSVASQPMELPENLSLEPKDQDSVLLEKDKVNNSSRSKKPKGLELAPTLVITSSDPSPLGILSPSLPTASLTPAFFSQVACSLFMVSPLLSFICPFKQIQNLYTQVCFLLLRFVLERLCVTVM
# Summary of the method: as §1
# ETV2 = target: T4, ETV2 (Homo sapiens, UniProt O00321 1-342); conditions: protein: recombinant; tags: N-terminal GST; dsDNA, one strand shown
# T4 sequence: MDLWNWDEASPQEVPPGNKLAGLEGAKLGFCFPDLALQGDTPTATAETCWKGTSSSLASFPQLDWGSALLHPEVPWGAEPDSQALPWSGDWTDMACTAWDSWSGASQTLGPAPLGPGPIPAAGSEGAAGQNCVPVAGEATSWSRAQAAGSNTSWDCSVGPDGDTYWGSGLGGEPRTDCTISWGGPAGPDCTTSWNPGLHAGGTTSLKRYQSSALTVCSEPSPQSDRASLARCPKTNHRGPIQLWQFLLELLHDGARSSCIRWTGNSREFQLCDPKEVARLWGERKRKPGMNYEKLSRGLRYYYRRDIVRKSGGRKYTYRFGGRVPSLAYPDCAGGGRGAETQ
# Summary of the method: as §1
# ELF3 = target: T5, ELF3 (Homo sapiens, UniProt P78545 1-371); conditions: protein: recombinant; tags: N-terminal GST; dsDNA, one strand shown
# T5 sequence: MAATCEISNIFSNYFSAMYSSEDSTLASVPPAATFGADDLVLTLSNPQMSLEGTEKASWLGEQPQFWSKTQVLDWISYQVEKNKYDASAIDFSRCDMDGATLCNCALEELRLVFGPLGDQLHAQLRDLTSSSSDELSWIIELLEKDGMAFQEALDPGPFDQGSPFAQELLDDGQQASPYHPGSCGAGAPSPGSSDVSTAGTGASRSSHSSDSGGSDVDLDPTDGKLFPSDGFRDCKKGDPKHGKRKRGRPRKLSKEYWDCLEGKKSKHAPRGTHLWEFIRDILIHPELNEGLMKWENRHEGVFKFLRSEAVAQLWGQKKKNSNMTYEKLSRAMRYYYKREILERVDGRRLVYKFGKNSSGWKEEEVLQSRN
# Summary of the method: as §1
# CRX = CRX (Homo sapiens, UniProt O43186 1-299); conditions: protein: recombinant; tags: N-terminal GST; dsDNA, one strand shown
# Sequence of CRX (O43186 whole entry): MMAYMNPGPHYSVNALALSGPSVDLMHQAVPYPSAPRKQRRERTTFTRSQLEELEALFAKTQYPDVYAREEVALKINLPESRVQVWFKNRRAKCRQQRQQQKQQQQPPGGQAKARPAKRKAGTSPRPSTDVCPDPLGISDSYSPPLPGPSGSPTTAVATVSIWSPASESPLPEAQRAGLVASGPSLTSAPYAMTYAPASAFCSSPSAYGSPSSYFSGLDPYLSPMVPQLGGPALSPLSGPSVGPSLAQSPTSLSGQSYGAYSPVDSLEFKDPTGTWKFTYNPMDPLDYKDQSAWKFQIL
# Summary of the method: as §1
# ETV1 = ETV1 (Homo sapiens, UniProt P50549 1-477); conditions: protein: recombinant; tags: N-terminal GST; dsDNA, one strand shown
# Sequence of ETV1 (P50549 whole entry): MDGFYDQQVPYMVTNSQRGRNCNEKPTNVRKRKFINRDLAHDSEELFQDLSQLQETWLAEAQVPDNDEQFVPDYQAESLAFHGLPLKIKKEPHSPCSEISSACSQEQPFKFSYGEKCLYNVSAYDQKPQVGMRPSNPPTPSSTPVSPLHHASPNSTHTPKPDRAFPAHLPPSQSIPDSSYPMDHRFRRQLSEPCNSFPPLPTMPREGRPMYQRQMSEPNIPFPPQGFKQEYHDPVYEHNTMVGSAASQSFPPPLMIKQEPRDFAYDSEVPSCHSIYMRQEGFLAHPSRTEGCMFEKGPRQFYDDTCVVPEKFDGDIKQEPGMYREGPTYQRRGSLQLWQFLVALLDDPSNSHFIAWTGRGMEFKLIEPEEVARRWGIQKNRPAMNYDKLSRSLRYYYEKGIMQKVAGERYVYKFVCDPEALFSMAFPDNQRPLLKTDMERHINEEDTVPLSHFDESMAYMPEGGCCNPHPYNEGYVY
# Summary of the method: as §1
sequence,measurement,setting,value
CCCTTA,binding signal,FEV,"1.24 fold enrichment (6-mer frequency, TF over GST control)"
same,binding signal,ETV5,"1.28 fold enrichment (6-mer frequency, TF over GST control)"
same,binding signal,HSF1,"1.28 fold enrichment (6-mer frequency, TF over GST control)"
same,binding signal,SPIC,"1.31 fold enrichment (6-mer frequency, TF over GST control)"
same,binding signal,ELF4,"1.39 fold enrichment (6-mer frequency, TF over GST control)"
same,binding signal,ELK4,"1.21 fold enrichment (6-mer frequency, TF over GST control)"
same,binding signal,ETV2,"1.41 fold enrichment (6-mer frequency, TF over GST control)"
same,binding signal,ELF3,"1.29 fold enrichment (6-mer frequency, TF over GST control)"
same,binding signal,CRX,"1.59 fold enrichment (6-mer frequency, TF over GST control)"
same,binding signal,ETV1,"1.21 fold enrichment (6-mer frequency, TF over GST control)"
